Compounds with a hit are over-represented: about 3.5% of the library has one in this group of screens.
TEAD-YAP block = TEAD-YAP interaction inhibition; HEK-TIYL cells, TEAD-Gal4/YAP UAS-luciferase luminescence; inhibition, % at 9.12 µM; 640,000 compounds, 1.4% hits; in the data active = inhibition above about 32%;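 note: 0% = median of test compound wells and 100% = reference inhibitor wells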
MITF primary = blocks human microphthalmia-associated transcription factor. 650,000 compounds, 0.91% hits. inhibition, % at 2.6 µM. AlphaScreen MITF homodimerization, bead proximity signal. O75030; in the data active = inhibition above about 50%;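 note: 0% = vehicle wells with protein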
Target sequence (O75030 whole entry, looked up): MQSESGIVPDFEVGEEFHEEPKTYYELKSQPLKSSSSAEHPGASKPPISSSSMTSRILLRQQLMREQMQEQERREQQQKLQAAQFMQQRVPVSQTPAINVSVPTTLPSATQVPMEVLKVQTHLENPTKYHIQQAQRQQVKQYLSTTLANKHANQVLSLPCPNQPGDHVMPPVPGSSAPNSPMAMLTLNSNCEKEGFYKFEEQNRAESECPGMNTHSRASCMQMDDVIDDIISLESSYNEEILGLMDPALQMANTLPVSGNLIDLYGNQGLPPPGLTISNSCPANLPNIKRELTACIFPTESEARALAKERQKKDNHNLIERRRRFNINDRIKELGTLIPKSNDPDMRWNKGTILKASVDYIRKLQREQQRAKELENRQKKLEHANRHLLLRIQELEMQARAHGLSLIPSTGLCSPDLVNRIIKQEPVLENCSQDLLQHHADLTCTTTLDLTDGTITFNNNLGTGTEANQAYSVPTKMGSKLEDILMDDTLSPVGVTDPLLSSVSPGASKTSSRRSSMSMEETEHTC
FBW7 activator = human FBW7 E3 ligase activation, primary screen | Q969H0 | AlphaScreen FBW7–phospho-cyclin E peptide binding, activator screen | normalized activity (activation), % at 26.1 µM | 650,000 compounds, 0.13% hits | AID 1259310; in the data active = normalized activity above about 1.9%;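 note: purified mutant Fbw7 with reduced substrate affinity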
GPR151 activ = human GPR151 activation. PathHunter beta-arrestin GPR151 cells, luminescence. activation, % at 11.2 µM. 650,000 compounds, 1% hits. AID 1508602; in the data active = activation above about 4.9%;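 note: 0% = median of compound wells and 100% = cells with positive control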
The depositor's hits bear a star.

SMILES	TEAD-YAP block	MITF primary	FBW7 activator	GPR151 activ
Cc1ccn2c(/C(=C3/N=C(c4ccccc4)OC3=O)N(C)C)cnc2c1	34.2*	9.4	0.0	0.1
C/C(=N/Nc1nc2c(c(=O)n(C)c(=O)n2C)n1Cc1ccccc1)c1ccccc1O	7.4	5.8	0.1	1.1
CCOC(=O)CS(=O)(=O)c1ccc(C(=O)N2CCN(c3cc(C)ccc3C)CC2)cc1[N+](=O)[O-]	-17.2	2.9	0.0	2.9
CCOC(=O)C1CCN(c2c(Nc3cccc(SC)c3)c(=O)c2=O)CC1	55.4*	0.6	0.0	-0.2
Nc1ncc(-c2cccc3ncccc23)nc1NCc1ccccc1	48.2*	21.5	0.6	1.0
NC(=O)COC(=O)c1ccc(S(=O)(=O)N2CCCc3ccccc32)cc1	-2.1	1.0	0.0	1.0
COc1ccc(/C=C/C(=O)c2ccc(S(=O)(=O)NCc3cccnc3)cc2)cc1	35.0*	19.0	-0.1	0.0
O=C(NCc1ccc(Cl)c(Cl)c1)c1ccc(N2CCC(Cc3ccccc3)CC2)c([N+](=O)[O-])c1	1.6	10.2	0.6	-0.8
Nc1cccc2c1C(=O)N(C(=O)c1ccc(N3CCOCC3)c([N+](=O)[O-])c1)C2=O	0.4	-4.1	0.1	1.8
O=C(COc1ccc(F)cc1)Nc1ccc(I)cc1	-16.4	9.2	-0.2	-0.2
CC(C)c1ccc(C(Nc2ccccn2)c2ccc3cccnc3c2O)cc1 (centres undefined)	62.9*	17.5	-0.2	1.3
CCCCC(=O)Nc1ccc(I)cn1	-21.4	7.3	0.1	0.8
O=S(=O)(c1ccc(Cl)cc1)N1CCN(Cc2ccc(F)cc2)CC1	-3.2	0.5	-0.1	1.3
CC(=NCc1cccnc1)c1c(C)[nH]n(-c2nc3ccccc3s2)c1=O	42.2*	7.5	0.1	-8.2
CCOC(=O)c1c(C)c(C(=O)Nc2ccc(OC)cc2OC)c(C)n1CC	45.7*	-5.8	-0.3	-0.7
CN(C)CCNC(=O)c1ccc(-c2cnc3c(Nc4ccc5[nH]ccc5c4)nccn23)cc1	38.8*	-41.4	-0.1	-1.4
COc1cc(/C=N/NC(=O)Cn2c(-c3nonc3N)nc3ccccc32)ccc1O	45.1*	6.3	-0.2	-0.4
Cc1ccc(C(=O)Nc2ccc(F)cc2)c(Cl)c1	61.9*	5.2	0.1	-3.2
COc1cc(CNC(=O)c2c(C(F)(F)F)nc3c(OC)cccn23)cc(OC)c1OC	-0.1	11.3	1.9*	-0.6
O=C(N=c1sn2c(c1[N+](=O)[O-])CCCCC2)c1ccccc1	83.9*	-1.7	-0.1	-1.7
O=C1CCCN1c1ccc(S(=O)(=O)Oc2cccc([N+](=O)[O-])c2)cc1	52.0*	-1.8	-0.1	-0.8
CC(=O)c1ccc(/C=C/c2nc3ccccc3n2C)o1	52.7*	-2.0	0.0	-5.5
O=C(NN1C(=O)/C(=C\c2ccco2)SC1=S)c1ccccc1Cl	1.3	34.8	-0.5	-0.3
COCCN(C(C)=O)c1nnc(-c2cccnc2)s1	-6.4	-12.5	-0.3	-0.6
CCC(C(=O)O)N1C(=O)/C(=C/c2cccs2)SC1=S (centres undefined)	4.4	1.0	-0.2	-1.2
SMILES	TEAD-YAP block	MITF primary	FBW7 activator	GPR151 activ
CC1CCC(C(C)C)C(OC(=O)Cn2c(-c3ccc(F)cc3)[n+](C)c3ccccc32)C1 (centres undefined)	40.0*	5.8	0.0	1.4
O=C(Nc1ccc2c(c1)OCCO2)c1ccccc1Br	37.4*	-4.2	0.3	-2.8
COc1ccccc1NC1=C/C(=N/S(=O)(=O)c2ccccc2)c2ccccc2C1=O	47.7*	71.2*	-0.6	-0.8
CC(C)(C)NC(=O)c1cc(-c2ccco2)[nH]n1	0.0	6.5	0.1	-1.9
COc1ccc(C(=O)NNC(=O)c2ccccn2)cc1	93.7*	-3.5	-0.3	-8.9
COCCn1c(-c2ccc(F)cc2)nc2c(c(=O)c3ccccc3n2C)c1=O	2.0	-10.8	-0.1	-0.3
Cc1cccc(NC(=O)CSc2nc3cc4c(cc3cc2C#N)OCCO4)c1	57.0*	2.6	-0.2	0.0
CCN(Cc1ccncc1)C1CCN(c2ccc(CC(=O)NCc3ccccc3)cc2)CC1	41.2*	15.5	0.4	-0.6
Cn1c(-c2cccc([N+](=O)[O-])c2)cnc1NCc1ccc(F)cc1	-4.2	38.0	-0.1	0.4
CCCOc1ccc(-c2ccc(-c3nc(-c4ccccn4)no3)cc2)cc1	5.4	8.2	0.0	-1.8
CCOc1ccc(-c2nc(-c3ccccc3)no2)cc1	61.7*	12.8	0.0	-2.5
c1ccc2c(c1)OC[C@H](c1nc3ccc(-c4ccncc4)cc3[nH]1)O2	-30.6	17.5	0.0	-0.3
CC(C)CNc1ncnc2ccc(Br)cc12	42.3*	-5.3	-0.1	0.6
CC1CCCN(S(=O)(=O)c2cccc(C(=O)N3CCNC(=O)C3)c2)C1 (centres undefined)	0.7	16.2	0.1	-0.2
OCc1cccc(-c2cnn3c(NCCc4cccnc4)ccnc23)c1	89.5*	1.3	0.7	-1.2
CCCOc1ccc(/C(O)=C2\C(=O)C(=O)N(CCN(C)C)C2c2ccccc2F)c(C)c1 (centres undefined)	10.6	4.9	0.4	0.4
O=S(=O)(c1ccc(F)cc1)N1CCN=C1SCc1cccc(Cl)c1	-12.8	-10.8	-0.1	0.3
COCCNc1c(-c2ccc(C)cc2)c(=O)c1=O	-1.7	-3.3	-0.2	2.5
CCCC/C=C/c1cnc2ccc(NCc3ccc(S(N)(=O)=O)cc3)nn12	1.3	-23.7	-0.6	-0.3
O=C(CCN1C(=O)/C(=C/C=C/c2ccccc2)SC1=S)Nc1ccccn1	11.9	26.6	1.1	1.0
CCN(CC)C(=O)C1CCCN(c2nc(NC3CC3)nc(N(CC)CC)n2)C1 (centres undefined)	-5.4	3.5	0.1	-0.5
CC(C)(C)OC(=O)N1CCC[C@H](Nc2ccnc(Cl)n2)C1	-40.7	3.2	-0.1	0.7
CCc1ccc(-c2cc(C(=O)N3CCN(Cc4ccccc4)CC3)c3ccccc3n2)cc1	64.8*	16.9	0.1	-0.4
O=C(Nc1ccc(CN2CCOCC2)cc1)c1ccc(OCc2ccccc2)cc1	13.5	2.5	-0.3	-0.4
COc1ccccc1NC1=C(N2CCCCC2)C(=O)c2ccccc2C1=O	62.1*	-1.7	0.1	1.6
Cc1cc(C)c2c(n1)sc1c2nc(C)n2c3ccccc3nc12	0.1	1.9	0.1	1.0
Nc1cccc2c1C(=O)c1c(oc3c1ccc1ccccc13)C2=O	78.3*	-2.8	-0.3	-1.6
CCOC(=O)C1CCN(c2cc(NCC(=O)O)c3c4c(onc24)-c2ccccc2C3=O)CC1	2.0	70.2*	-1.3	-2.4
O=C(O)c1ccc2c(c1)N=C(N1CCOCC1)c1ccccc1S2	0.0	12.9	0.0	0.2

Bioassay records from PubChem BioAssay.
